# Pol beta inh: qHTS Assay for Inhibitors of DNA Polymerase Beta; P06746; Pol beta primer extension/strand displacement, fluorescence kinetic; Potency, µM (doses to about 114 µM), inactives show at the highest dose activity change, negative = inhibition, actives largely listed as inhibitors; actives 1.3% (n = 340,000); also: % is scaled to controls: 0 for no effect and ±100 for the full control effect
#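 Curves were derived by four-parameter Hill fits of normalized qHTS data. The kinetic fluorescent primer-extension read was taken at 0 and 10 min after 50 nM substrate, following a 15 min room-temperature preincubation of 10 nM enzyme with compounds.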
# WRN helicase inh: qHTS for Inhibitors of WRN Helicase | Bifunctional 3'-5' exonuclease/ATP-dependent helicase WRN (Homo sapiens), Q14191 | WRN helicase unwinding, fluorescent forked duplex, kinetic | Potency, µM (top dose mostly 114 µM), without a hit: top-dose activity change, negative = inhibition, hits mostly inhibitors | actives 0.46% (n = 360,000) | AID 651768, 2012; also: % is scaled to controls: 0 for no effect and ±100 for the full control effect; nearly all actives have a fitted effect of over 55% in size
# Target sequence (Q14191 whole entry, looked up): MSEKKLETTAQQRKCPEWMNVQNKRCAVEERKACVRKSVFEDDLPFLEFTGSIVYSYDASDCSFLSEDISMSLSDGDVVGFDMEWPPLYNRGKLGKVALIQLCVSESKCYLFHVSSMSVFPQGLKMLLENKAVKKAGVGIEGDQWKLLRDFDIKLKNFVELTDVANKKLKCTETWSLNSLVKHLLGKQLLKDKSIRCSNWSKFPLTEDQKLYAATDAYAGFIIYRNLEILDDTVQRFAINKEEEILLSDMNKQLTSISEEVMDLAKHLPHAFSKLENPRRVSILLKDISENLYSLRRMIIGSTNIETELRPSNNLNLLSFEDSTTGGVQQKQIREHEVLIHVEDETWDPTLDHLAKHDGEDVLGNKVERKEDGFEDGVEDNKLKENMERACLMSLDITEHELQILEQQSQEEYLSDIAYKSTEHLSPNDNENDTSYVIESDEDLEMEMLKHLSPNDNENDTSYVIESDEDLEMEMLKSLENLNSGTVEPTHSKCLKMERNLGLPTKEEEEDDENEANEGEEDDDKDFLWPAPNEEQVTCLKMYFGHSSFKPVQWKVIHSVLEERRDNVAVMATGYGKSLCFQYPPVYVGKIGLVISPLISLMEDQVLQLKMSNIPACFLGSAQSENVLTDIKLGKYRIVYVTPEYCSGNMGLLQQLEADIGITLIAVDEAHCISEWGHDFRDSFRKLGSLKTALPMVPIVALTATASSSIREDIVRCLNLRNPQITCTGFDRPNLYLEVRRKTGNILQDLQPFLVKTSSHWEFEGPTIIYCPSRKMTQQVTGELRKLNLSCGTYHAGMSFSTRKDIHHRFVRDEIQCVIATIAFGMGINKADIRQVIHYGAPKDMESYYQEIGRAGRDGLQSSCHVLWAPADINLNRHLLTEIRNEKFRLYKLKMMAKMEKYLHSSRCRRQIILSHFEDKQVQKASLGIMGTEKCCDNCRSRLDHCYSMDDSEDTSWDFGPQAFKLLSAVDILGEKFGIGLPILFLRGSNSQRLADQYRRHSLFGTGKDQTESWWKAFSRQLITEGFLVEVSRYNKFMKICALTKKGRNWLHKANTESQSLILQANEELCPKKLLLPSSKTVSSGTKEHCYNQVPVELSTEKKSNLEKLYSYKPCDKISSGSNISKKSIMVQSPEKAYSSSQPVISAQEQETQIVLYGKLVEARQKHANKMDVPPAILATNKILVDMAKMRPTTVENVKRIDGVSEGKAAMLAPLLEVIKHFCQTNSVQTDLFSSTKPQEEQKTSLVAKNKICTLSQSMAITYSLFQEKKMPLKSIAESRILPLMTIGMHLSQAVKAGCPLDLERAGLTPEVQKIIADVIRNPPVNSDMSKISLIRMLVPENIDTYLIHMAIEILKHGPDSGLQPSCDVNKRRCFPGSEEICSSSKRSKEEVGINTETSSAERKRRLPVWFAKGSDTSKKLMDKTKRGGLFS
#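 Enzyme (20 nM final) and test compound sit together 15 min at room temperature before substrate addition. Substrate is a single-forked duplex oligonucleotide (100 nM) labelled with fluorophore and quencher, with 2 mM ATP; helicase unwinding raises red fluorescence, read kinetically.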
# POLI inh: qHTS for Inhibitors of Polymerase Iota. actives 1% (n = 390,000). Potency, µM (top dose mostly 115 µM), without a hit: at the highest dose activity, negative = inhibition, usual class: inhibitors. Pol iota fluorescent replication assay, 10 min
#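 Fluorescent replication assay read twice, at 0 min and 10 min after adding 50 nM (final) substrate. Enzyme (10 nM) and compounds were first incubated 15 min at room temperature; enzyme-free buffer wells were negative controls.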
# FEN1 inhibitor: qHTS Assay for the Inhibitors of Human Flap endonuclease 1 (FEN1); Recombinant FEN1 flap cleavage, fluorescence, 15 min; Potency, µM (titrated, usually from 114 µM), for the others: top-dose activity change, negative = inhibition, hits mostly inhibitors; actives 0.35% (n = 390,000); AID 588795, 2011; also: % is scaled to controls: 0 for no effect and ±100 for the full control effect; nearly all actives have a fitted effect of over 65% in size
#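 Steps: FEN1 (10 nM) dispensed; compound added by pin tool; 15 min at room temperature; substrate added to 50 nM final; reads at 0 min and 15 min; data normalized and fitted (four-parameter Hill).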
# POLK inh: qHTS for Inhibitors of Polymerase Kappa; DNA polymerase kappa (Homo sapiens), Q9UBT6; actives 0.53% (n = 400,000); AID 588579, 2011; purified Pol kappa, fluorescent DNA synthesis assay, 10 min; Potency, µM (series often up to 107 µM), inactives show at the top dose activity, negative = inhibition, actives largely listed as inhibitors; also: % is scaled to controls: 0 for no effect and ±100 for the full control effect
#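 Kinetic fluorescence readout at 0 and 10 min followed reaction start with substrate at 50 nM final. Beforehand, enzyme (10 nM Pol kappa) stood 15 min with compound at room temperature; buffer-only wells were negative controls.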
# POLH inh: qHTS for Inhibitors of Polymerase Eta; DNA polymerase eta (Homo sapiens), Q9Y253; recombinant Pol eta, fluorescent DNA replication assay; Potency, µM (series often up to 114 µM), for inactives: at the top dose activity change, negative = inhibition, most hits filed as inhibitors; actives 1.2% (n = 390,000); AID 588591, 2011; also: % is scaled to controls: 0 for no effect and ±100 for the full control effect
#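 Fluorescent replication assay: 50 nM final substrate added after a 15 min room-temperature compound preincubation with 10 nM enzyme. Signal taken at 0 min and again at 10 min.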
# Active calls of the source: *; ? = inconclusive; . = no result shown; [ ] = remark or other dose. Only some compounds are listed: those with a hit (about 2.4% of all), similar ones and a draw of the others. Calls follow the shape of the dose curve; as a rule, active = well fitted curve in the direction sought with a large enough effect; inconclusive = small, poorly fitted or top-dose-only effect, or another doubt; inactive = no such curve, though single readings can be large; an effect the other way counts as inactive or inconclusive. Potency is read from the fitted curve at half-maximal effect.
SMILES,Pol beta inh,WRN helicase inh,POLI inh,FEN1 inhibitor,POLK inh,POLH inh
O=S(=O)(c1ccc2ccccc2c1)N1CCN(S(=O)(=O)c2c(F)cccc2F)CC1,.,.,26%,4%,1%,-14%
CC(=O)Nc1ccc(C2Nc3c(C)cc(C)cc3-c3cc(C)nn32)cc1 (stereo not given),5%,.,33%,2%,-12%,-25%
CC(C)c1ccc(NC(=O)c2cc3c(=O)oc4ccccc4c3s2)cc1,26%,.,14%,-1%,-2%,-18%
Cc1ccc(/C=C/C2=Cc3c(sc(NC(=O)CSc4n[nH]c(N)n4)c3C#N)C(C)(C)C2)o1,40µM*,.,.,.,.,.
O=C(O)COc1ccccc1/C=N/NC(=O)COc1ccc(-c2ccccc2)cc1,?,?,-7%,?,-1%,50µM*
Cc1cc(NS(=O)(=O)c2ccc(NC(=O)CCCOc3ccccc3C)cc2)nc(C)n1,-13%,?,10µM*,0%,-21%,79µM*
COc1cc(C)ccc1OCCOc1c(Cl)cc(Cl)cc1Cl,19%,-30%[57.1 µM],14%,-13%,-11%,?
CC(=O)Nc1scc(C)c1-c1nc2ccccc2s1,?,-8%,53%,?,-1%,-23%
CCN(CC)c1ccc2c(-c3ccc(S(=O)(=O)O)cc3S(=O)(=O)[O-])c3ccc(=[N+](CC)CC)cc-3oc2c1,5µM*,.,.,?,?,.
O=c1c2c(-c3ccco3)csc2nc(SCc2cn3cccnc3n2)n1-c1ccccc1,-1%,56µM*,?,1%,-23%,11µM*
CCc1cccc(NC(=O)C(c2ccccc2)N2Cc3ccccc3C2=O)c1 (stereo not given),6%,.,-12%,-15%,-12%,-13%
Clc1cccc(CNc2ncnc3nc[nH]c23)c1,.,.,?,13%,3%,.
O=C(Cn1c(=O)nc(-c2ccccc2)c2ccccc21)NCc1ccccc1Cl,24%,.,13%,-8%,-12%[60.1 µM],-14%
O=C(Cc1cccs1)Nc1ccc(F)cc1F,-9%,-8%,-22%,-6%,-38%,79µM*
COc1ccc(NC(=O)COc2ccc(/C=C/c3cccc[n+]3C)cc2OC)cc1,11µM*,-1%[11.6 µM],45µM*,11%,?,-14%
Cc1ccc(-n2ccc(=O)c(C(=O)Nc3ccc(S(=O)(=O)Nc4nccc(C)n4)cc3)n2)cc1,-14%,-14%,?,-16%,-14%,40µM*
CCOC(=O)c1c(C)[nH]c(CCC(=O)Nc2cc(C)ccc2OC)c1C,1%,.,17%,4%,-3%[60.1 µM],-15%
Cc1nn(CC(=O)NCCc2cccs2)c(=O)c2nn(-c3ccccc3)c(C)c12,?,2%[11.6 µM],35µM*,18%,-16%,-25%
COc1cc2c(cc1O)CCN[C@@]21CS[C@H]2c3c(OC(C)=O)c(C)c4c(c3C(COC1=O)N1C2C2c3c(cc(C)c(OC)c3O)CC([C@@H]1O)N2C)OCO4 (stereo not given in full),.,.,.,.,-19%[19.4 µM],.
Cc1cc(NC(=O)CN2C(=O)S/C(=C\c3ccccc3)C2=O)no1,29%,5%,17%,4%,8%,-3%
Cc1ccc2[nH]c(=O)c(CN(Cc3ccco3)Cc3nnnn3Cc3ccccc3)cc2c1,.,.,-14%,-21%,-4%,.
O=C(N/N=C/c1ccc([N+](=O)[O-])o1)c1cc(-c2ccc(-c3ccccc3)cc2)nc2ccccc12,20µM*,-7%[57.1 µM],?,-3%,-31%,-31%
Cc1c(C)c2ccc(OCC(=O)N[C@@H](Cc3ccccc3)C(=O)O)cc2oc1=O,0%,3%,17%,2%,9%,?
NC(=O)c1ccc2c(=O)n3c(-c4cc(Cl)c(N)c(Cl)c4)csc3nc2c1,?,-35%,50µM*,?,-2%,?
C=CCOC(=O)C1=C[C@H](c2ccc(C(F)(F)F)cc2)C[C@H](OCCCCO)O1,.,-2%,-15%,-20%,-12%,-3%
SMILES,Pol beta inh,WRN helicase inh,POLI inh,FEN1 inhibitor,POLK inh,POLH inh
C=C1C[C@@]23C[C@@]1(O)CC[C@@H]2[C@]12C=C[C@@H](O)[C@](C)(C(=O)O1)[C@@H]2[C@@H]3C(=O)O,.,.,.,.,-3%[19.4 µM],.
CCc1noc2nc(C)n(CC(=O)O)c(=O)c12,5%,.,25%,20%,-11%,-23%
CNC(=O)c1c(NC(=O)c2nc3ccccc3s2)sc2c1CCC2,45µM*,.,.,.,.,.
CCC(=O)N(CCC(c1ccccc1)c1ccco1)Cc1cccs1 (stereo not given),7%,-3%[57.1 µM],1%,16%,-9%,-23%
CCOC(=O)C1CCN(C(=O)CSc2n[nH]c(-c3ccc(F)cc3)n2)CC1,24%,.,?,18%,-9%[60.1 µM],9%
CSC[C@H](NC(=O)Cc1c(C)c2cc3c(C)c(C)oc3cc2oc1=O)C(=O)N[C@@H](Cc1ccccc1)C(=O)O,9%,-4%,6%,2%,2%,-1%
CCOC(=O)c1cc2c(=O)n3ccccc3nc2n(Cc2ccco2)c1=NC(=O)c1ccc(Br)cc1,-3%,.,45µM*,35µM*,?,-9%
CCOc1cc2c(C#N)c(N(CC)CC)nc(N)c2c(N)n1,.,-6%[57.1 µM],10µM*,7%,-5%,-16%
CCc1sc(C(=O)NCCc2ccc(S(N)(=O)=O)cc2)cc1Br,-1%,-3%,89µM*,-3%,0%,-10%
O=S(=O)(c1ccccc1)N1CCSC1c1ccco1 (stereo not given),45µM*,-21%,?,1%,-8%,?
N#Cc1c(-c2ccccc2)cc(-c2ccc3c(c2)OCO3)[nH]c1=O,.,-5%,17%,-1%,2%,-15%
O=C1c2ccccc2C(=O)N1/N=C/c1ccc(O)c(O)c1O,?,8.9µM*,?,11µM*,1.4µM*,1.6µM*
O=C(Nc1ccc(S(=O)(=O)Nc2nccs2)cc1)c1ccncc1,.,10%[57.1 µM],.,.,.,.
O=C(O)c1cc([N+](=O)[O-])c(Sc2nc3ccccc3[nH]2)c([N+](=O)[O-])c1,8%,?,?,16%,-7%,?
COc1cc(-c2nc(Cn3nnc(C(=O)Nc4cc(C)cc(C)c4)c3C)c(C)o2)cc(OC)c1OC,7%,.,-9%,-18%,-3%,-12%
COc1cc(O)c2c(=O)c(O)c(-c3ccc(O)c(O)c3)oc2c1,.,.,.,.,0.95µM*,.
CCOc1ccc(-c2nnc3ccc(SCC(=O)NCc4ccco4)nn23)cc1,25µM*,-23%,?,-19%,-7%,?
O=C(N/N=C/c1ccc([N+](=O)[O-])o1)c1cn(-c2ccccc2)nc1-c1ccc(Cl)cc1,?,8%,-7%,-9%,-7%,8%
Cc1cccc(/C=N/NC(=O)c2cc(Br)ccc2OCc2ccccc2)n1,45µM*,-29%,?,14%,-16%,-24%
Cc1cc(C)c(S(=O)(=O)NCC(c2ccc(N(C)C)cc2)N2CCc3ccccc32)c(C)c1 (stereo not given),?,.,?,-2%,-2%[60.1 µM],-16%
COc1ccc(NC(=O)c2cc3ccccc3cc2OC)cc1OC,29%,-6%,-21%,-26%,-14%,-12%
COc1ccc(C(=O)NCCN(C)C)c2nc3ccccc3cc12,.,40%,79µM*,14µM*,?,?
CCOc1ccccc1NC(=O)Cn1cc(C(=O)c2ccc(Cl)cc2)c(=O)c2ccc(C)nc21,-6%,.,-4%,4%,-2%,4%

# Screens as filed in PubChem BioAssay.
